From PubChem BioAssay (NCATS)
Records with an inconclusive call do not appear. Activity calls are given as the source filed them. Calls come from the whole dose curve; as a rule, active = well fitted curve in either direction with a large enough effect (not every such curve was filed as active); inconclusive = small, poorly fitted or top-dose-only effect, or another doubt; inactive = flat fitted curve, though single readings scatter.

Experiment: NFAT Signaling Pathway (AID 444);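 note: carbachol stimulus at about its EC50 of 1 µM final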
Settings: Jurkat NFAT-bla M1, carbachol, beta-lactamase ratio, 5 h; at 7.69 µM (top of the series) unless noted
In short: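 Jurkat cells with NFAT-driven β-lactamase reporter and co-expressed M1 receptor, stimulated with carbachol (final 1 uM, ~EC50), compound titration, 5 h at 37 °C. CCF4 loaded 1 h at RT; 460/530 nm ratio gave %activity and AC50.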
% is set by controls: 0 for no effect and ±100 for the full control effect.

Activity change, negative = inhibition, inactive:
Cc1noc(C)c1-c1nccc(NCc2ccccc2)n1 -7.38%
c1ccc(CNc2cc(-c3ccoc3)ncn2)cc1 -2.19%
CN(Cc1ccco1)c1cc(-c2cccnc2)ncn1 -0.973%
c1cncc(CNc2cc(-c3ccoc3)ncn2)c1 -10.4%
CC(=O)NCCNc1nc(-c2c(C)noc2C)nc2ccccc12 6.76%
CC(=O)NCCNc1ccnc(-c2ccccc2C)n1 6.08%
Cc1cnc(CNc2ccnc(-c3cccc(NS(C)(=O)=O)c3)n2)cn1 13.5%
CS(=O)(=O)Nc1cccc(-c2cc(NCc3ccccc3)ncn2)c1 8.48%
CCNc1ncc2nc(-c3cccc(C#N)c3)c(=O)n(CCC#N)c2n1 -1.23%
c1ccc(CNc2nc(-c3ccoc3)nc3ccccc23)cc1 -7.24%
COc1ccc(CNc2ccnc(-c3cccnc3)n2)c(OC)c1 -0.132%
COCCn1c(=O)c(-c2cccc(F)c2)nc2cncnc21 -5.24%
CN(Cc1ccco1)c1ccnc(-c2cccnc2)n1 -13.4%
O=c1c(-c2cccc(Cl)c2)nc2cncnc2n1Cc1ccccc1 -0.741%
CS(=O)(=O)Nc1cccc(-c2cncnc2Nc2ccccc2)c1 23.9%
COc1ccc(CNc2ncncc2-c2ccc(N(C)C)cc2)c(OC)c1 1.33%
COc1cccc(Cn2c(=O)c(-c3cccc(C#N)c3)nc3cnc(OC)nc32)c1 -8.15%
O=c1c(-c2cccs2)nc2cncnc2n1-c1ccccc1 -9.03%
Cn1cc(-c2nc3cncnc3n(C3CC3)c2=O)c2ccccc21 9.91%
Clc1ccccc1-c1nccc(NCCN2CCOCC2)n1 3.47%
COc1cccc(-c2cncnc2NCc2cnc(C)cn2)c1 8.15%
c1ccc(Nc2ncncc2-c2ccoc2)cc1 0.789%
CN(C)C(=O)c1ccc(-c2nccc(-n3ccnc3)n2)cc1 5.95%
COc1cccc(-c2cncnc2NCc2cccs2)c1 9.12%
COc1ccc2[nH]cc(CCNc3ncncc3-c3cccnc3)c2c1 3.23%
COc1ccccc1-c1cc(Nc2ccn[nH]2)ncn1 2.51%
COc1ccccc1-c1cncnc1NCc1cccs1 -3.21%
N#Cc1ccccc1-c1ccc2ncnc(NCCN3CCOCC3)c2c1 -6.3%
CN(Cc1ccco1)c1ncncc1-c1cccnc1 -11.4%
COc1ccc2[nH]cc(CCNc3ccnc(-c4ccc5c(c4)OCO5)n3)c2c1 -4.51%
Cc1ccccc1-c1cc(NCc2cccnc2)ncn1 2.72%
CCNc1ncc2nc(-c3cccs3)c(=O)n(-c3ccccc3)c2n1 -3.13%
COCCNc1nc(-c2c(C)noc2C)nc2ccccc12 22.9%
COc1ccccc1-c1nc(N(C)Cc2ccco2)c2ccccc2n1 -21.3%
COc1ccccc1-c1cncnc1NCc1ccccc1 -17.9%
COc1ccccc1-c1nc(NCCN2CCOCC2)c2ccccc2n1 -28.2%
c1csc(CNc2nc(-c3ccoc3)nc3ccccc23)c1 -8.44%
Cc1ccccc1-c1cc(N(C)Cc2ccco2)ncn1 -15.6%
CN(C)C(=O)c1ccc(-c2ccc3ncnc(N4CCOCC4)c3c2)cc1 11.5%
CS(=O)(=O)Nc1cccc(-c2cncnc2-n2ccnc2)c1 14.5%
